Assay outcomes (PubChem)
TDP1 cell CPT: DT40-hTDP1 cell growth loss with CPT; chicken DT40 Tdp1-/-;hTDP1 cells + 20 nM CPT, ATP luminescence, 48 h; Potency, µM (titrated, usually from 46.2 µM), usual class: inhibitors; hit rate 12% among 420,000; AID 686979; further: nearly all actives have a fitted effect of over 55% in size
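Cell growth measured by CellTiter-Glo luminescence after a minimum 48 h, 37 C compound exposure with 20 nM CPT in Tdp1-knockout DT40 cells stably expressing hTDP1, seeded 400/well; qHTS titration format.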
TDP1 inh: inhibitors of human tyrosyl-DNA phosphodiesterase TDP1. Q9NUW8. recombinant TDP1, AlphaScreen DNA substrate cleavage. Potency, µM (highest dose often 130 µM), actives largely listed as inhibitors. hit rate 0.28% among 350,000. AID 485290; further: nearly all actives have a fitted effect of over 40% in size
Target sequence (Q9NUW8 whole entry, looked up): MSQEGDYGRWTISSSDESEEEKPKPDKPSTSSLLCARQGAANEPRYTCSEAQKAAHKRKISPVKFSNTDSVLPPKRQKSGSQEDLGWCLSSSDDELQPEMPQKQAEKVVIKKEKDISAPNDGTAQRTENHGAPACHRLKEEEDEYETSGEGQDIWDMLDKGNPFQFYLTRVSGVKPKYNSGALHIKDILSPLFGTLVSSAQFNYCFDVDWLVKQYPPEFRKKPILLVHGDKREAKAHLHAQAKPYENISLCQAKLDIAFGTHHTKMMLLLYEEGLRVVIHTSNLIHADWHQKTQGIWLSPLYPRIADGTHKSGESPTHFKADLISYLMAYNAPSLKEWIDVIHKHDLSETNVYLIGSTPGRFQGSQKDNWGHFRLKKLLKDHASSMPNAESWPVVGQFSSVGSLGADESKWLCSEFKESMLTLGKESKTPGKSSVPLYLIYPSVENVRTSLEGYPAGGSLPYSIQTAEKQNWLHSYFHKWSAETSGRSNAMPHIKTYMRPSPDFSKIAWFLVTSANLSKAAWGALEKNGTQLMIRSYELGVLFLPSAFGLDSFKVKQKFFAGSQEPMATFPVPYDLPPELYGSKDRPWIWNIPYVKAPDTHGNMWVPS
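Enzyme-compound mixtures sat 15 min at room temperature, followed by a 5 min reaction with 15 nM final substrate and 10 min with AlphaScreen beads. Recombinant human Tdp1 was used at 1 nM final.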
IL1B secr inh: blocks inflammasome-driven IL-1 beta release; THP-1 LPS/ATP IL-1B secretion, AlphaLISA, 16 h; active compounds read low; activity change, % at 57.5 µM; hit rate 4.7% among 360,000; AID 743279; in the data active means activity change below about -50%; inconclusive means mostly about -30% to -49%
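Secreted IL-1B measured by AlphaLISA bead assay after 16 h compound exposure of THP-1 cells; compounds (final up to 57.5 uM) added 1 h before LPS (250 ng/mL) and ATP (1.25 mM) stimulation; lower signal means less secretion.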
TGFb inhibitor: blocks TGF-b signaling; HepG2 CAGA-GFP TGF-b/SMAD3 reporter, GFP fluorescence, 18 h; TGF-beta stimulated, 500 pg/mL final; Potency, µM (doses to about 46.1 µM), usual class: inhibitors; hit rate 1.2% among 410,000; AID 588855; further: nearly all actives have a fitted effect of over 65% in size
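Cell-based qHTS in HEPG2 carrying a CAGA-GFP Smad reporter; compounds added before 500 pg/mL final TGF-beta, 18 h incubation at 37 degrees C, GFP fluorescence quantified per cell by imaging cytometry.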
DT40 TDP1 no CPT: qHTS for Inhibitors of human tyrosyl-DNA phosphodiesterase 1 (TDP1): qHTS in cells in absence of CPT; DT40 Tdp1-/- hTDP1 cells, no CPT, ATP luminescence, 48 h; Potency, µM (top dose mostly 46.2 µM), hits mostly inhibitors; hit rate 15% among 420,000; further: nearly all actives have a fitted effect of over 55% in size
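Readout: luminescence from CellTiter-Glo after 30 min in the dark at RT. Cells: DT40 Tdp1-/- with stable hTDP1, 400/well. Exposure: compounds alone, ≥48 hr, 37 °C.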
HepG2 tox: counter-screen for TGF-b inhibitors: cytotoxicity in HepG2 cells. hit rate 0.76% among 410,000. AID 588856. Potency, µM (titrated, usually from 46.1 µM), actives largely listed as cytotoxic. HepG2 CAGA-GFP viability, ATP luminescence, 18 h
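CellTiter-Glo luminescence gave cytotoxicity after 18 hours at 37 degrees C. The cells were HepG2 CAGA-GFP in 1% FBS DMEM, stimulated with 500 pg/mL TGF-beta after compound addition. %Activity was normalised to no-cell wells (complete cell-killing) and DMSO (no toxicity), and curves were fitted and classified.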
A number is an active result; [ ] = dose if it differs, or a comment. This is a sample that favours compounds with a hit; in the whole collection about 18% have one here. Unless noted, the call rests on the fitted dose curve; in most records, active means well fitted curve in the direction sought with a large enough effect; inconclusive means small, poorly fitted or top-dose-only effect, or another doubt; inactive means no such curve, though single readings can be large; an effect the other way counts as inactive or inconclusive.

Screening CCN(Cc1ccccc1)Cc1ccc(OCc2ccccc2)cc1 returned TDP1 cell CPT inactive, IL1B secr inh inactive, TGFb inhibitor inactive, DT40 TDP1 no CPT inconclusive and HepG2 tox inactive.
For S=C(NCC1CCCO1)Nc1ccc(Cl)c(Cl)c1 (stereo not given) the results were TDP1 cell CPT inconclusive, TDP1 inh inactive, IL1B secr inh inactive, TGFb inhibitor inconclusive, DT40 TDP1 no CPT 23µM and HepG2 tox inactive.
COc1ncnc2c1ncn2CCCNCc1ccc(C)o1 was read as TDP1 cell CPT inactive, IL1B secr inh inactive, TGFb inhibitor inactive, DT40 TDP1 no CPT inactive and HepG2 tox inactive.
Screening O=S(=O)(NCCCc1ccccc1)c1ccccc1 returned TDP1 cell CPT inactive, TDP1 inh inactive, IL1B secr inh inactive, TGFb inhibitor inactive, DT40 TDP1 no CPT inactive and HepG2 tox inactive.
Screening COc1ccc(C(=O)NC2CCN(C(=O)Nc3ccccc3Cl)CC2)cc1 returned TDP1 cell CPT inactive, TDP1 inh inactive, IL1B secr inh inactive, TGFb inhibitor inactive, DT40 TDP1 no CPT inactive and HepG2 tox inactive.
For CCC(C)(C)NC(=O)C(c1ccc(C)cc1)N(Cc1ccco1)C(=O)Cn1nnc2ccccc21 (stereo not given) the results were TDP1 cell CPT inactive, TDP1 inh inactive, IL1B secr inh inactive, TGFb inhibitor inactive, DT40 TDP1 no CPT inactive and HepG2 tox inactive.
Cc1onc(-c2ccccc2Cl)c1C(=O)N(Cc1ccccc1)C(C)C was read as TDP1 cell CPT inconclusive, IL1B secr inh inactive, TGFb inhibitor inactive, DT40 TDP1 no CPT inconclusive and HepG2 tox inactive.
CCOc1ccc(S(=O)(=O)Nc2ccc(C(=O)N/N=C/c3c(C)nn(-c4ccccc4)c3N3CCCC3)cc2)cc1 was read as TDP1 cell CPT inconclusive, TDP1 inh inactive, IL1B secr inh inactive, TGFb inhibitor inconclusive, DT40 TDP1 no CPT inconclusive and HepG2 tox inactive.
For CCOc1nc(OCC)c2[nH]c(C(=O)O)c(Br)c2n1 the results were TDP1 cell CPT inactive, IL1B secr inh inactive, TGFb inhibitor inactive, DT40 TDP1 no CPT inactive and HepG2 tox inactive.
Screening COc1ccc(-c2noc(C3CCCN(C(=O)CCc4ccccc4)C3)n2)cc1 (stereo not given) returned TDP1 cell CPT 18µM, TDP1 inh inactive, IL1B secr inh inactive, TGFb inhibitor inactive, DT40 TDP1 no CPT inconclusive and HepG2 tox inactive.
`NS(=O)(=O)c1ccc(CCN2C(=O)CCC2=O)cc1` gave TDP1 cell CPT inactive, IL1B secr inh inactive, TGFb inhibitor inactive, DT40 TDP1 no CPT inactive and HepG2 tox inactive.
For COc1cccc(Cn2cc(C(=O)c3ccccc3)c(=O)c3cc4c(cc32)OCO4)c1 the results were TDP1 cell CPT inconclusive, TDP1 inh inactive, TGFb inhibitor inactive, DT40 TDP1 no CPT inconclusive and HepG2 tox inactive.
`Cc1ccc(NC(=O)Cn2c(=O)n(CCCCC(=O)NCc3ccco3)c(=O)c3ccccc32)cc1` gave TDP1 cell CPT inconclusive, TDP1 inh inactive, IL1B secr inh inactive, TGFb inhibitor inconclusive, DT40 TDP1 no CPT 15µM and HepG2 tox inactive.
For CN1OC[C@@H]2CN(S(=O)(=O)c3cccc4ccccc34)[C@H](c3ccc(-c4ccccc4)cc3)C[C@@H]21 the results were TDP1 cell CPT inconclusive, IL1B secr inh inactive, TGFb inhibitor inactive, DT40 TDP1 no CPT 23µM and HepG2 tox inactive.
`CCN(C[C@H]1N[C@@](CC)(C(=O)OC)[C@H]2C(=O)N(Cc3ccccc3)C(=O)[C@@H]12)C(=O)c1ccc(F)cc1` gave TDP1 cell CPT inactive, TDP1 inh inactive, IL1B secr inh inactive, TGFb inhibitor inactive, DT40 TDP1 no CPT inconclusive and HepG2 tox inactive.
`Cc1ccc(CN2CCN(Cc3cnn(-c4ccc(Cl)cc4)c3)CC2CCO)o1` (stereo not given) gave TDP1 cell CPT inconclusive, TDP1 inh inactive, IL1B secr inh -57, TGFb inhibitor inactive, DT40 TDP1 no CPT inconclusive and HepG2 tox inactive.
Screening COc1ccc(C(=O)CCC(=O)N2CCN(c3cccc(Cl)c3)CC2)cc1 returned TDP1 cell CPT 16µM, IL1B secr inh inactive, TGFb inhibitor inactive, DT40 TDP1 no CPT 23µM and HepG2 tox inactive.
Screening CC(C)c1nnc(NC(=O)c2cccc(NC(=O)C(F)(F)F)c2)s1 returned TDP1 cell CPT inactive, TDP1 inh inactive, IL1B secr inh inactive, TGFb inhibitor inactive, DT40 TDP1 no CPT inactive and HepG2 tox inactive.
Screening COc1cccc(S(=O)(=O)N(C)C[C@H]2Oc3cc(Br)ccc3S(=O)(=O)N([C@@H](C)CO)C[C@H]2C)c1 returned TDP1 cell CPT 20.6µM, IL1B secr inh inactive, TGFb inhibitor inactive, DT40 TDP1 no CPT 14.6µM and HepG2 tox inactive.
Screening Cc1ccc(OCC(=O)Nc2ccc(S(=O)(=O)Nc3ncccn3)cc2)c(C(C)(C)C)c1 returned TDP1 cell CPT inactive, TDP1 inh inactive[12.3 µM], TGFb inhibitor inactive, DT40 TDP1 no CPT inactive and HepG2 tox inactive.
Screening Cc1cc(NC(=O)c2c(F)cccc2F)n(-c2nc3ccccc3[nH]2)n1 returned TDP1 cell CPT inconclusive, TDP1 inh inactive, IL1B secr inh inconclusive, TGFb inhibitor inconclusive, DT40 TDP1 no CPT 11µM and HepG2 tox inactive.
COc1ncnc(OC)c1S(=O)(=O)Nc1ccc(C(F)(F)F)cc1 was read as TDP1 cell CPT inactive, IL1B secr inh inactive, TGFb inhibitor inactive, DT40 TDP1 no CPT inactive and HepG2 tox inactive.
`COc1cc2ccccc2cc1C(=O)Nc1nccs1` gave TDP1 cell CPT 15µM, IL1B secr inh inactive, TGFb inhibitor inactive, DT40 TDP1 no CPT inconclusive and HepG2 tox inactive.
Screening CC(C)C(=O)O/N=C(\N)c1ccc(Oc2ccc(Cl)cc2)c([N+](=O)[O-])c1 returned TDP1 cell CPT inactive, TDP1 inh inactive, TGFb inhibitor inactive, DT40 TDP1 no CPT inconclusive and HepG2 tox inactive.
COc1ccccc1OCc1ccc(C(=O)N2N=C(C(F)F)CC2(O)C(F)F)o1 (stereo not given) was read as TDP1 cell CPT inactive, TDP1 inh inactive, IL1B secr inh inactive, TGFb inhibitor inactive, DT40 TDP1 no CPT inactive and HepG2 tox inactive.
